Hit rate of the full screen: of about 5,500 compounds, about 2,000 (36%) were called active. Inconclusive results (about 18%) are left out. No stated cut-off is given here; in the data, active means normalized growth mostly below about 0.91 (no sharp cut-off); inconclusive means no clear call, values can overlap the other calls; inactive means mostly above about 0.92. The list shows a part of the results.
Test: chemical genetic growth profiling, strain panel (AID 1159580);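 further: tested at 20 µM; growth read once vehicle control cultures reached saturation at 30 °C; 1 = growth at the plate median or of vehicle wells; lower values mean less growth of the strain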
Conditions: growth OD

Measured: normalized growth

ClC1=C(Cl)C2(Cl)C3C(Cl)C=CC3C1(Cl)C2(Cl)Cl (configuration not stated)
inactive: S. cerevisiae deletion strains, locus YJR075W, strain HOC1, active compounds read low 1 | S. cerevisiae deletion strains, locus YKL009W, strain mrt4, active compounds read low 0.957 | S. cerevisiae deletion strains, locus YKL068W, active compounds read low 1 | S. cerevisiae deletion strains, locus YKL085W, strain MDH1 (second series), active compounds read low 0.996 | S. cerevisiae deletion strains, locus YKL085W, strain MDH1, active compounds read low 0.996 | S. cerevisiae deletion strains, locus YKL160W, strain elf1, active compounds read low 0.993 | S. cerevisiae deletion strains, locus YKL190W, strain CNB1, active compounds read low 0.989 | S. cerevisiae deletion strains, locus YKR001C, strain vps1, active compounds read low 0.965 | S. cerevisiae deletion strains, locus YKR026C, strain gcn3, active compounds read low 1.01 | S. cerevisiae deletion strains, locus YKR091W, strain srl3, active compounds read low 1.01 | S. cerevisiae deletion strains, locus YLL001W, strain dnm1, active compounds read low 1 | S. cerevisiae deletion strains, locus YLL026W, active compounds read low 1.01 | S. cerevisiae deletion strains, locus YLL041C, strain sdh2, active compounds read low 1.01 | S. cerevisiae deletion strains, locus YLR027C, strain aat2, active compounds read low 0.97 | S. cerevisiae deletion strains, locus YLR039C, strain RIC1, active compounds read low 1 | S. cerevisiae deletion strains, locus YLR058C, strain SHM2, active compounds read low 0.986 | S. cerevisiae deletion strains, locus YLR102C, strain apc9, active compounds read low 0.981 | S. cerevisiae deletion strains, locus YLR113W, strain HOG1, active compounds read low 0.938 | S. cerevisiae deletion strains, locus YLR221C, strain rsa3, active compounds read low 0.971 | S. cerevisiae deletion strains, locus YLR258W, strain gsy2, active compounds read low 0.988 | S. cerevisiae deletion strains, locus YLR262C, strain YPT6 (second series), active compounds read low 0.933 | S. cerevisiae deletion strains, locus YLR262C, strain YPT6, active compounds read low 1.01 | S. cerevisiae deletion strains, locus YLR268W, strain sec22, active compounds read low 0.985 | S. cerevisiae deletion strains, locus YLR320W, strain mms22, active compounds read low 0.965 | S. cerevisiae deletion strains, locus YLR330W, strain CHS5, active compounds read low 0.998 | S. cerevisiae deletion strains, locus YLR342W, strain FKS1 (second series), active compounds read low 0.948 | S. cerevisiae deletion strains, locus YLR342W, strain FKS1, active compounds read low 1.01 | S. cerevisiae deletion strains, locus YLR357W, strain rsc2, active compounds read low 1 | S. cerevisiae deletion strains, locus YLR370C, strain arc18, active compounds read low 0.999 | S. cerevisiae deletion strains, locus YLR371W, strain rom2, active compounds read low 0.973 | S. cerevisiae deletion strains, locus YLR384C, strain iki3, active compounds read low 1.01 | S. cerevisiae deletion strains, locus YLR418C, strain cdc73, active compounds read low 0.977 | S. cerevisiae deletion strains, locus YML016C, strain PPZ1, active compounds read low 0.992 | S. cerevisiae deletion strains, locus YML032C, strain rad52, active compounds read low 0.968 | S. cerevisiae deletion strains, locus YML120C, strain ndi1, active compounds read low 1 | S. cerevisiae deletion strains, locus YML124C, strain tub3, active compounds read low 0.978 | S. cerevisiae deletion strains, locus YMR058W, strain fet3, active compounds read low 0.998 | S. cerevisiae deletion strains, locus YMR078C, strain ctf18, active compounds read low 0.959 | S. cerevisiae deletion strains, locus YMR125W, strain sto1, active compounds read low 1.01 | S. cerevisiae deletion strains, locus YMR129W, active compounds read low 1.01 | S. cerevisiae deletion strains, locus YMR205C, strain PFK2, active compounds read low 0.947 | S. cerevisiae deletion strains, locus YMR223W, strain ubp8, active compounds read low 0.95 | S. cerevisiae deletion strains, locus YMR231W, strain pep5, active compounds read low 0.987 | S. cerevisiae deletion strains, locus YMR263W, strain SAP30, active compounds read low 0.999 | S. cerevisiae deletion strains, locus YMR307W, strain GAS1, active compounds read low 1.06 | S. cerevisiae deletion strains, locus YNL067W, strain RPL9B, active compounds read low 1 | S. cerevisiae deletion strains, locus YNL071W, strain lat1, active compounds read low 1.02 | S. cerevisiae deletion strains, locus YNL128W, strain TEP1, active compounds read low 0.987 | S. cerevisiae deletion strains, locus YNL153C, strain GIM3, active compounds read low 0.989 | S. cerevisiae deletion strains, locus YNL183C, strain NPR1, active compounds read low 0.962 | S. cerevisiae deletion strains, locus YNL209W, strain ssb2, active compounds read low 0.997 | S. cerevisiae deletion strains, locus YNL233W, strain BNI4, active compounds read low 0.978 | S. cerevisiae deletion strains, locus YNL248C, strain rpa49, active compounds read low 0.996 | S. cerevisiae deletion strains, locus YNL250W, strain rad50, active compounds read low 0.99 | S. cerevisiae deletion strains, locus YNL271C, strain bni1, active compounds read low 0.984 | S. cerevisiae deletion strains, locus YNL298W, strain CLA4, active compounds read low 0.977 | S. cerevisiae deletion strains, locus YNL322C, strain KRE1 (second series), active compounds read low 0.982 | S. cerevisiae deletion strains, locus YNL322C, strain KRE1, active compounds read low 1 | S. cerevisiae deletion strains, locus YNR049C, strain mso1, active compounds read low 1 | S. cerevisiae deletion strains, locus YNR052C, strain pop2, active compounds read low 0.964 | S. cerevisiae deletion strains, locus YOL006C, strain TOP1, active compounds read low 0.97 | S. cerevisiae deletion strains, locus YOL012C, strain htz1 0.908 | S. cerevisiae deletion strains, locus YOL147C, strain pex11, active compounds read low 0.989 | S. cerevisiae deletion strains, locus YOR001W, strain rrp6, active compounds read low 1.01 | S. cerevisiae deletion strains, locus YOR061W, strain CKA2, active compounds read low 0.993 | S. cerevisiae deletion strains, locus YOR069W, strain VPS5, active compounds read low 0.982 | S. cerevisiae deletion strains, locus YOR070C, strain gyp1, active compounds read low 1.01 | S. cerevisiae deletion strains, locus YOR080W, strain dia2, active compounds read low 0.995 | S. cerevisiae deletion strains, locus YOR083W, strain WHI5, active compounds read low 0.974 | S. cerevisiae deletion strains, locus YOR106W, strain vam3, active compounds read low 0.942 | S. cerevisiae deletion strains, locus YOR136W, strain idh2, active compounds read low 0.963 | S. cerevisiae deletion strains, locus YOR144C, strain elg1, active compounds read low 0.977 | S. cerevisiae deletion strains, locus YOR184W, strain ser1, active compounds read low 0.886 | S. cerevisiae deletion strains, locus YOR231W, strain MKK1, active compounds read low 1.02 | S. cerevisiae deletion strains, locus YOR265W, strain rbl2, active compounds read low 1.01 | S. cerevisiae deletion strains, locus YOR270C, strain vph1, active compounds read low 0.82 | S. cerevisiae deletion strains, locus YOR290C, strain snf2, active compounds read low 0.939 | S. cerevisiae deletion strains, locus YOR316C, strain cot1, active compounds read low 0.985 | S. cerevisiae deletion strains, locus YPL051W, strain arl3, active compounds read low 0.996 | S. cerevisiae deletion strains, locus YPL055C, strain LGE1, active compounds read low 1 | S. cerevisiae deletion strains, locus YPL078C, strain atp4, active compounds read low 1 | S. cerevisiae deletion strains, locus YPL106C, strain sse1, active compounds read low 0.963 | S. cerevisiae deletion strains, locus YPL240C, strain hsp82, active compounds read low 0.999 | S. cerevisiae deletion strains, locus YPL241C, strain CIN2, active compounds read low 0.993 | S. cerevisiae deletion strains, locus YPL256C, strain CLN2, active compounds read low 1.02 | S. cerevisiae deletion strains, locus YPR119W, strain clb2, active compounds read low 0.987 | S. cerevisiae deletion strains, locus YPR141C, strain kar3, active compounds read low 0.982 | S. cerevisiae deletion strains, locus YPR163C, strain tif3, active compounds read low 0.981 | S. cerevisiae deletion strains, locus YPR167C, strain met16, active compounds read low 0.976 | S. cerevisiae deletion strains, strain wtn01, active compounds read low 0.97 | S. cerevisiae strains, strain wild type, active compounds read low 1
active: S. cerevisiae deletion strains, locus YNL307C, strain MCK1, active compounds read low 0.885

From PubChem BioAssay AID1159580 (chemical genetic matrix, 2015)
